In paper PMC8384837, “Expanding the binding specificity for RNA recognition by a PUF domain” one finds binding signal data, which are given here for nine sequences.

Holding throughout (test): yeast three-hybrid, YBZ-1, SC-Leu-His + 0.5 mM 3-AT, 4 days
Common to all, as to conditions: tags: N-Gal4 AD-HA kept; label: inside an RPR1-promoter hybrid RNA with tandem MS2 sites; ssRNA

In one assay the target is PUM1 PUF domain R5-RMC (Homo sapiens, UniProt Q14671 828-1176, C1007R;R1008M;Q1011C). The gist of the method:
(§1)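 The interaction score is the log change in how often each variant appears, from input to selection. Frequencies came from PCR-amplified, Illumina-sequenced repeat regions of Pumilio-1 PUF domain libraries grown in strain YBZ-1 (LexA–MS2 coat fusion, HIS3 reporter) alongside matching RNA elements. Input plates were SC-Leu and selection plates were SC-Leu-His + 0.5 mM 3-AT, each for four days, and the log2 calculation used a pseudocount of 1 where a variant was absent.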

The next assay addresses PUM1 PUF domain R5-PRD (Homo sapiens, UniProt Q14671 828-1176, C1007P;Q1011D). In a few lines: as §1
A further assay has as its target PUM1 PUF domain R5-TAR (Homo sapiens, UniProt Q14671 828-1176, C1007T;R1008A;Q1011R). The gist of the method:
as §1

The target of a further assay is T1, PUM1 PUF domain R6-DWE (Homo sapiens, UniProt Q14671 828-1176, N1043D;Y1044W;Q1047E).
T1 sequence: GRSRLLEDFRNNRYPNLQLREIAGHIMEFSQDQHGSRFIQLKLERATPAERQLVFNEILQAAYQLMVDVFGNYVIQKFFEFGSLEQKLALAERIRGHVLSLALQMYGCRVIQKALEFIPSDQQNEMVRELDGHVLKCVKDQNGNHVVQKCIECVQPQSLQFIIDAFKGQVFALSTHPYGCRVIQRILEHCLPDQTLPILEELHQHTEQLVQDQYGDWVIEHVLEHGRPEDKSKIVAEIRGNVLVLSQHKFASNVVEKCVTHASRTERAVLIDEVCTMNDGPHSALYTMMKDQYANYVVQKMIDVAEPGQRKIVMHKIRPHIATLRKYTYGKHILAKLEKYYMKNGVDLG
In a few lines:
as §1

The next assay concerns the target PUM1 PUF domain R5-QVI (Homo sapiens, UniProt Q14671 828-1176, C1007Q;R1008V;Q1011I). The gist of the method: as §1
The target of another assay is PUM1 PUF domain R4-WGT (Homo sapiens, UniProt Q14671 828-1176, N971W;H972G;Q975T). In a few lines: as §1
Another assay addresses PUM1 PUF domain R2-AWY (Homo sapiens, UniProt Q14671 828-1176, N899A;Y900W;Q903Y). In a few lines: as §1
In the next assay the target is PUM1 PUF domain R3-GFL (Homo sapiens, UniProt Q14671 828-1176, C935G;R936F;Q939L). The gist of the method:
as §1

The target of the next assay is PUM1 PUF domain R3-VYD (Homo sapiens, UniProt Q14671 828-1176, C935V;R936Y;Q939D). In a few lines:
as §1

The target of a further assay is PUM1 PUF domain R5-AFY (Homo sapiens, UniProt Q14671 828-1176, C1007A;R1008F;Q1011Y). In a few lines:
as §1

For the sequence “GGCUAGAACUAGUGGAUCCCCCGGCGCCCGGCGGCUCGAGCCCGGGUAAGUGUUAAUAGUCUGCAUGCCGCCGGGCGCCAUGCCUGCAGGUCGACUCUAGAAAACAUG”, the binding signal with PUM1 PUF domain R5-RMC was 3.38 log2 enrichment (interaction score); with PUM1 PUF domain R5-PRD, 3.07 log2 enrichment (interaction score); with PUM1 PUF domain R5-TAR, 1.21 log2 enrichment (interaction score).
For the sequence “GGCUAGAACUAGUGGAUCCCCCGGCGCCCGGCGGCUCGAGCCCGGGUAAGUGAAAAUAGUCUGCAUGCCGCCGGGCGCCAUGCCUGCAGGUCGACUCUAGAAAACAUG”, the binding signal with PUM1 PUF domain R6-DWE was 2.98 log2 enrichment (interaction score).
On to “GGCUAGAACUAGUGGAUCCCCCGGCGCCCGGCGGCUCGAGCCCGGGUAAGUGUGAAUAGUCUGCAUGCCGCCGGGCGCCAUGCCUGCAGGUCGACUCUAGAAAACAUG”, for which, in the assay with PUM1 PUF domain R5-QVI, the binding signal is 4.41 log2 enrichment (interaction score).
Regarding “GGCUAGAACUAGUGGAUCCCCCGGCGCCCGGCGGCUCGAGCCCGGGUAAGUGUACAUAGUCUGCAUGCCGCCGGGCGCCAUGCCUGCAGGUCGACUCUAGAAAACAUG”, the binding signal with PUM1 PUF domain R4-WGT was 2.69 log2 enrichment (interaction score).
On to “GGCUAGAACUAGUGGAUCCCCCGGCGCCCGGCGGCUCGAGCCCGGGUAAGUGUAAAAAGUCUGCAUGCCGCCGGGCGCCAUGCCUGCAGGUCGACUCUAGAAAACAUG”, for which the binding signal in the assay with PUM1 PUF domain R2-AWY is 3.08 log2 enrichment (interaction score).
Consider “GGCUAGAACUAGUGGAUCCCCCGGCGCCCGGCGGCUCGAGCCCGGGUAAGUGUAAUUAGUCUGCAUGCCGCCGGGCGCCAUGCCUGCAGGUCGACUCUAGAAAACAUG”, for which the binding signal in the assay with PUM1 PUF domain R3-GFL is 2.59 log2 enrichment (interaction score).
Consider “GGCUAGAACUAGUGGAUCCCCCGGCGCCCGGCGGCUCGAGCCCGGGUAAGUGUAAAUAGUCUGCAUGCCGCCGGGCGCCAUGCCUGCAGGUCGACUCUAGAAAACAUG”, for which the binding signal with PUM1 PUF domain R3-VYD is 6.46 log2 enrichment (interaction score); with PUM1 PUF domain R3-GFL, 4.38 log2 enrichment (interaction score); with PUM1 PUF domain R4-WGT, 3.43 log2 enrichment (interaction score); with PUM1 PUF domain R5-PRD, 3.41 log2 enrichment (interaction score); in the assay with PUM1 PUF domain R5-AFY it was 2.38 log2 enrichment (interaction score).
Regarding “GGCUAGAACUAGUGGAUCCCCCGGCGCCCGGCGGCUCGAGCCCGGGUAAGUGUCAAUAGUCUGCAUGCCGCCGGGCGCCAUGCCUGCAGGUCGACUCUAGAAAACAUG”, the binding signal was 3.26 log2 enrichment (interaction score) with PUM1 PUF domain R5-RMC, 2.8 log2 enrichment (interaction score) with PUM1 PUF domain R5-PRD and 5.36 log2 enrichment (interaction score) with PUM1 PUF domain R5-TAR.
Regarding “GGCUAGAACUAGUGGAUCCCCCGGCGCCCGGCGGCUCGAGCCCGGGUAAGUGUAUAUAGUCUGCAUGCCGCCGGGCGCCAUGCCUGCAGGUCGACUCUAGAAAACAUG”, the binding signal with PUM1 PUF domain R4-WGT is 4.02 log2 enrichment (interaction score).
